# Bioassay records: PubChem, National Center for Advancing Translational Sciences (NCATS)
# Most compounds without a hit are left out; they make up all but 6% or so of the library.
# D1 antagonist: blocks dopamine activation of the human D1 receptor. P21728. HEK293 TREx D1 cells, calcium flux, dopamine EC80; stronger effect = lower value. activity change, negative = inhibition, % at 10 µM. actives 3.2% (n = 360,000). AID 504652; in the data active means activity change below about -30%; further: on the % scale 0 is the no-effect control and ±100 the full control effect
# Target sequence (P21728 whole entry, looked up): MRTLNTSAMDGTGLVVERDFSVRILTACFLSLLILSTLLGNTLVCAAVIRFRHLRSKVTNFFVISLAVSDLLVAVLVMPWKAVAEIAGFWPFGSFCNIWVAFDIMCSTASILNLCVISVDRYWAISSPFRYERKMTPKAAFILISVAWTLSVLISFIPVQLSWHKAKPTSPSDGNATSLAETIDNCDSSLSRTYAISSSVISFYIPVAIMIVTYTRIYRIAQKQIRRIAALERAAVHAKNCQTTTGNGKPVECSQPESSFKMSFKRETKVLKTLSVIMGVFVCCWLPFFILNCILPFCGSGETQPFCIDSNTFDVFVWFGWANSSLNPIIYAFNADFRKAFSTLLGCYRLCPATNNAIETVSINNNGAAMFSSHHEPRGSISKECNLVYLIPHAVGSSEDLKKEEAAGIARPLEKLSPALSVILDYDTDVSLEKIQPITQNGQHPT
#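 Cells carrying a force-coupled, tetracycline-inducible human D1 receptor report calcium flux. Each well gets a 10 s baseline, compound with 180 s monitoring, then an EC80 dopamine stimulus with a second 180 s kinetic read.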
# DRD3 antagonist: antagonists of human D3 dopamine receptor; P35462; D3R cells, DiscoveRx beta-arrestin luminescence, antagonist mode; stronger effect = lower value; max response, negative = inhibition, %; actives 2.5% (n = 360,000); AID 652054; in the data active means max response below about -50%; inconclusive means no clear call, values can overlap the other calls; further: on the % scale 0 is the no-effect control and ±100 the full control effect
#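 Cells expressing the human receptor were seeded at 1500 cells/well, incubated overnight at 37 degrees C in 5% CO2, then exposed to library compounds with dopamine controls for 90 minutes at 37 degrees C before luminescent detection.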
# D1 agonist: agonists of human D1 dopamine receptor. P21728. HEK293 T-REx D1 cells, calcium flux, agonist mode. activation, % at 2 µM. actives 1% (n = 360,000); in the data active means activation above about 30%; further: 0% is about no effect
#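 Agonism was scored from calcium flux recorded over 180 s (1 read/s) after pintool compound addition, following a 10-cycle baseline. Cells were inducible force-coupled HEK293 TREx D1, plated overnight at 30 C and loaded with no-wash calcium dye.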
# D1 PAM: potentiators of human D1 dopamine receptor; P21728; HEK293 TREx D1 cells, calcium flux, dopamine EC20 potentiation; potentiation, % at 10 µM; actives 0.036% (n = 360,000); AID 504651; in the data active means potentiation above about 30%; further: 0% is about no effect
# DRD3 agonist: agonists of human D3 dopamine receptor | actives 0.58% (n = 410,000) | P35462 | max activation, % | D3R DiscoveRx beta-arrestin cells, luminescence, 90 min; in the data active means max activation above about 30%; further: 0% is about no effect
#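 Agonist mode: compounds and dopamine controls were applied to plated cells for 90 min at 37 degrees C after an overnight attachment at 1500 cells/well. Luminescent read-out followed 30 - 60 minutes at room temperature with DiscoveRx detection reagent.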
# Active calls of the source: *; ? = inconclusive; . = not tested or not shown; ! = not confirmed by another sample.
SMILES,D1 antagonist,DRD3 antagonist,D1 agonist,D1 PAM,DRD3 agonist
Cc1ccc(Sc2ccc(NC(=O)CCl)cc2)c(C)c1,-73.1*,0.3,16.0,-6.5,-0.1
Cc1ccc2nc3c(c(Nc4ccc(C)c(C)c4)c2c1)CCC3,-5.3,.,-0.9,0.6,-22.5
Cc1ccc2c(=O)c(C(=O)c3cccc(Cl)c3)cn(CC(=O)Nc3ccccc3C(F)(F)F)c2n1,-5.3,.,4.9,-2.2,1.8
Cc1ccc2c(c1)N(C(=O)N1CCC(C(=O)NC3CCCCCC3)CC1)CC(C)O2 (configuration not stated),12.5,.,0.6,3.5,5.4
CSc1ccc(CN2CCC(C)(Oc3ccccc3)C2)cc1 (configuration not stated),.,-96.7*,.,.,-11.3
CCN(CC)S(=O)(=O)c1ccc(Cl)c(C(=O)NC2CCN(Cc3ccccc3)CC2)c1,-7.9,-65.4*,6.2,-5.2,-5.6
CCOc1ccc(C2CC(=O)N(Nc3ccc([N+](=O)[O-])cc3[N+](=O)[O-])C2=O)cc1 (configuration not stated),31.6,?,0.0,-13.5,-13.4
O=C(CCc1nnc2ccc(N3CCCC3)nn12)Nc1ccc(F)c(F)c1,1.8,-4.6,-0.2,-1.1,1.0
CC(=O)CC1(O)C(=O)Nc2ccccc21 (configuration not stated),1.4,15.4,2.5,3.0,0.8
Cc1ccc(NC(=O)C(C)Sc2nc(-c3ccccc3)c(C#N)c(=O)[nH]2)c(C)c1 (configuration not stated),-2.2,.,-1.4,0.7,-9.3
COc1cccc(OCc2cc(=O)n3c(-c4ccccc4)csc3n2)c1,-5.3,.,-2.2,2.4,8.9
COc1ccc2[nH]c3c(c2c1)CCN1C(=O)C(CC(=O)NCCN2CCOCC2)C[C@H](C(=O)N2CCCCC2)[C@@]31CCc1ccccc1 (some centres not stated),.,-9.2,.,.,30.3*
Cc1ccc(CNC(=O)COCc2cc(-c3ccc4c(c3)OCO4)on2)cc1,2.4,.,0.9,-1.0,8.6
COc1ccc(CCNC(=O)c2cnn(-c3ccc(F)cc3)c2C2CCN(C(=O)OC(C)(C)C)CC2)c(OC)c1,-1.3,.,0.5,-1.4,5.7
Cc1ccc(NC(=O)c2cc3ccccn3n2)cc1F,-5.6,.,1.7,-2.2,-16.8
CNCC[C@@H](Oc1ccccc1C)c1ccccc1,.,-57.4*,.,.,-57.5
COc1ccccc1C1=CC(=O)C[C@H](c2ccc(Cl)cc2)C1,-35.5*,-16.5,12.2,-4.7,-6.4
COc1cc(OC)c(C2=NOC(C(=O)N3CCCc4ccccc43)C2)cc1Cl (configuration not stated),5.4,4.9,2.4,-2.9,31.5*
CNc1nc(-c2ccccc2)[n+](-c2ccc(C)cc2)s1,-1.8,-5.0,11.6,3.3,-10.2
O=C(COC(=O)CCc1ccc(S(=O)(=O)N2CCOCC2)cc1)Nc1ccc(Cl)cn1,-8.1,8.3,35.8*!,-8.1,1.3
CCn1cc(C(=O)OCC(=O)Nc2cccc(C(C)=O)c2)c(=O)c2ccc(C)nc21,-0.2,.,-1.2,-0.4,-10.7
CS(=O)(=O)N1CCCC(C(=O)NCCCN2CCc3ccccc3C2)C1 (configuration not stated),3.7,?,3.3,-2.8,-30.3
Cc1[nH]c2ccccc2c1SCC(=O)N1CCC(C)CC1,-48.5*,16.3,0.3,-2.5,2.8
Cc1ccc(C(=O)C2CCN(CC(=O)Nc3ccc(N(C)C)cc3)CC2)cc1,-3.0,-81.9*,3.8,-1.3,-63.2
CCN1CCN(Cc2cccc(Oc3ccc(Cl)cc3)c2)CC1,-64.5*,-63.3*,19.3,-2.0,-32.0
SMILES,D1 antagonist,DRD3 antagonist,D1 agonist,D1 PAM,DRD3 agonist
COc1cccc2sc(Nc3nnc(-c4cccs4)o3)nc12,-45.7*,-4.9,2.3,-4.2,3.7
CC(C)(C)C(C(=O)NCc1ccccc1)N1CCN(CCN2CCOCC2)CC1 (configuration not stated),.,-64.0*,.,.,-18.2
COc1ccccc1OCC1CNC(=O)O1 (configuration not stated),.,.,.,.,-0.4
CC(=O)Nc1nc(C)nc(-c2ccccc2OC(C)=O)n1,-0.4,17.5,2.1,-2.1,31.3*
COC(=O)[C@H](C)N(Cc1ccc(Cl)c(Cl)c1)S(=O)(=O)CCN1CCN(c2ccccc2)CC1,.,-70.8*,.,.,-32.3
CCOC(=O)c1c(C)c(C(=O)NCCc2ccc(OC)cc2)c(C)n1C,5.4,.,-1.4,-6.2,3.0
Cc1ccc(S(=O)(=O)N2c3ccccc3CC2C)cc1 (configuration not stated),2.1,-28.8,2.8,-2.8,-5.6
CN(Cc1ccccc1)S(=O)(=O)c1ccc2[nH]c(=O)oc2c1,-37.8*,-1.8,6.8,3.6,-1.8
COc1ccc(C(=O)CSc2nc(C)cc(=O)[nH]2)cc1,-2.9,10.9,2.5,-1.9,0.7
O=C(CSc1nc(-c2ccccc2)nc2c1Cc1ccccc1O2)N1CCCCC1,-0.1,.,5.1,2.0,1.9
O=C(CCl)Nc1ccccc1Sc1ccc(Cl)cc1,-9.8,?,1.9,-1.4,-4.1
COc1ccc(C(=O)CC2(O)C(=O)N(Cc3ccccc3)c3ccc(Br)cc32)cc1 (configuration not stated),9.4,.,1.4,0.5,-2.9
Cc1cccc(C(=O)NNC(=S)NC(=O)c2cccs2)c1,-5.8,-3.4,75.7*,-8.5,0.7
Brc1cccc(OCCN2CCCCC2)c1,10.5,-92.4*,5.8,-10.2,-36.3
COc1cccc(-n2nnnc2S(C)(=O)=O)c1,-8.4,-77.2*,2.1,0.2,-8.3
O=C(NNC(=S)NC(=O)c1ccc(Br)cc1)c1cccc([N+](=O)[O-])c1,-4.5,-10.1,32.2*,-1.2,-3.1
O=C1C(=O)C(c2ccccc2)C(=O)C1c1ccccc1 (configuration not stated),.,-19.5,.,.,86.6*
CCn1c(SCc2ccccc2Cl)nc(=O)c2c(C(=O)OC)cc(C3CC3)nc21,4.4,.,-0.1,5.8,-5.9
C=CCc1c(C)nc(C)nc1N/N=C/c1ccccc1O,-7.7,-113.5*,3.6,-1.1,-21.0
Cc1ccc(C(=O)NCCN2CCN(C(=O)c3ccc(C)c(C)c3)CC2)cc1C,4.7,-98.2*,0.2,-3.4,-28.3
Cn1c(C(=O)NCc2ccccc2F)cc2oc3ccccc3c21,-56.9*,.,2.6,-7.8,-2.2
CN1CCN(C2=Nc3cc(F)ccc3Cc3ccccc32)CC1,-84.5*,.,8.5,-3.1,-21.1
CCNC(=O)C/C(C)=N/NC(=O)C12CC3CC(CC(C3)C1)C2,-31.9*,0.0,0.5,-4.3,-3.8
